Laboratory results reported in PubChem BioAssay (NCATS).
Results filed as inconclusive are left out. Unmarked numbers belong to inactive results. Calls of active or inactive are those of the source. Calls come from the whole dose curve; as a rule, active = well fitted inhibition curve with a large enough effect; inconclusive = small, poorly fitted or top-dose-only effect; inactive = no such curve, though single readings can be large or run the other way.
% is set by controls: 0 for no effect and ±100 for the full control effect.

These compounds were tested against Retinaldehyde dehydrogenase 3 (Homo sapiens) (UniProt P47895) (assay: qHTS for Inhibitors of the Aldehyde Dehydrogenase Family (ALDH1A3) Confirmatory screens (AID 2061311; note: nearly all actives have a fitted effect of over 60% in size; note: potency is the fitted concentration of half-maximal effect)). Conditions: ALDH inhibition qHTS; series mostly up to 46 µM; activity change, negative = inhibition: at the top concentration.
With `Cc1nc(N=Nc2cc(S(=O)(=O)O)c3cc([N+](=O)[O-])cc(S(=O)(=O)O)c3c2)c(COP(=O)(O)O)c(C=O)c1O` the Potency was 22.5 µM (active). For `COc1ccccc1N1CCN(CCN2C(=O)CC3(CCCC3)CC2=O)CC1`, the “activity change, negative = inhibition” value was -12%. In the case of `N#C/C(=C\c1ccc(O)c(O)c1)C(=O)NCCCNC(=O)/C(C#N)=C/c1ccc(O)c(O)c1`, the Potency was 2.83 µM (active). `O=C(c1cc(O)c(O)c([N+](=O)[O-])c1)c1ccccc1F` was tested, and the Potency was 3.18 µM (active). With `O=c1ccc2ccc(O)c(O)c2o1` the Potency was 8.96 µM (active). With `Cn1c(=O)c2[nH]c(-c3ccc(S(=O)(=O)O)cc3)nc2n(C)c1=O` the “activity change, negative = inhibition” value was -25.4%. With `C=Cc1c(C)c2cc3[nH]c(cc4nc(cc5nc(cc1[nH]2)C(C)=C5CCC(=O)O)C(CCC(=O)O)=C4C)c(C)c3C=C` the Potency was 25.2 µM (active). For `CN(C)C/C=C(/c1ccc(Br)cc1)c1cccnc1`, the “activity change, negative = inhibition” value was -8.49%.

These compounds were tested against Retinaldehyde dehydrogenase 3 (Homo sapiens) (UniProt P47895) (assay: qHTS for Inhibitors of the Aldehyde Dehydrogenase Family (ALDH1A3) Validation screen (AID 2061312; note: nearly all actives have a fitted effect of over 45% in size)). Conditions: ALDH1A3 enzyme inhibition qHTS validation, fluorescence; series mostly up to 84.7 µM; activity change, negative = inhibition: at the top concentration.
With `Cc1nc(N=Nc2cc(S(=O)(=O)O)c3cc([N+](=O)[O-])cc(S(=O)(=O)O)c3c2)c(COP(=O)(O)O)c(C=O)c1O` the “activity change, negative = inhibition” value was -27.4% [at 42.4 µM]. With `NC(=O)C1=CN(C2OC(COP(=O)(O)OP(=O)(O)OC[C@H]3O[C@@H](n4cnc5c(N)ncnc54)[C@H](OP(=O)(O)O)[C@@H]3O)C(O)C2O)C=CC1` (stereo partly drawn) the “activity change, negative = inhibition” value was 12.4% [at 42.4 µM]. With `c1ccc(C(NCc2cccnc2)(c2ccccc2)c2ccccc2)cc1` the “activity change, negative = inhibition” value was 17% [at 42.4 µM]. `CN1CCN(C2=Nc3ccccc3Oc3ccc(Cl)cc32)CC1` was tested, and the “activity change, negative = inhibition” value was 2.81% [at 42.4 µM]. In the case of `O=C1c2c(O)cc(O)cc2OC(c2ccc(O)c(O)c2)C1O` (stereo not drawn), the “activity change, negative = inhibition” value was 4.87% [at 42.4 µM]. For `CO/N=C(\C(=O)N[C@@H]1C(=O)N2C(C(=O)O)=C(CSc3nc(=O)c(O)nn3C)CSC12)c1csc(N)n1` (stereo partly drawn), the “activity change, negative = inhibition” value was -7.02% [at 42.4 µM]. In the case of `O=C(Nc1cccc(C(=O)Nc2ccc(S(=O)(=O)O)c3cc(S(=O)(=O)O)cc(S(=O)(=O)O)c23)c1)Nc1cccc(C(=O)Nc2ccc(S(=O)(=O)O)c3cc(S(=O)(=O)O)cc(S(=O)(=O)O)c23)c1`, the “activity change, negative = inhibition” value was 5.84% [at 42.4 µM]. `CCn1cc(C(=O)O)c(=O)c2cc3c(cc21)OCO3` was tested, and the “activity change, negative = inhibition” value was 18.9% [at 42.4 µM]. In the case of `Cn1c(=O)c2[nH]c(-c3ccc(S(=O)(=O)O)cc3)nc2n(C)c1=O`, the “activity change, negative = inhibition” value was -56.6% [at 42.4 µM]. For `COc1ccc(NC(=O)/C=C/c2ccc(Cl)cc2)cc1`, the “activity change, negative = inhibition” value was -27.5% [at 42.4 µM]. With `CC1(C)NC(=O)N(c2ccc([N+](=O)[O-])c(C(F)(F)F)c2)C1=O` the “activity change, negative = inhibition” value was 26% [at 42.4 µM]. In the case of `O=C(O)C1=CCCN(CCON=C(c2ccccc2)c2ccccc2)C1`, the “activity change, negative = inhibition” value was -22% [at 42.4 µM]. `S=c1[nH]c(-c2ccccc2)cn1-c1ccccc1` was tested, and the “activity change, negative = inhibition” value was -4.8% [at 42.4 µM]. In the case of `C=Cc1c(C)c2cc3[nH]c(cc4nc(cc5nc(cc1[nH]2)C(C)=C5CCC(=O)O)C(CCC(=O)O)=C4C)c(C)c3C=C`, the “activity change, negative = inhibition” value was -50.8% [at 42.4 µM]. `NS(=O)(=O)c1cccc2c1c([N+](=O)[O-])cc1nc(O)c(O)nc12` was tested, and the “activity change, negative = inhibition” value was -23.8% [at 42.4 µM]. With `CCCCS(=N)(=O)CC[C@H](N)C(=O)O` (stereo partly drawn) the “activity change, negative = inhibition” value was -20.7% [at 42.4 µM]. In the case of `CCCCCCCC/C=C\CCCCCCCC(=O)NCc1ccc(O)c(OC)c1`, the “activity change, negative = inhibition” value was 16.7% [at 42.4 µM]. For `CCN(CC)C(C)CN1c2ccccc2Sc2ccccc21` (stereo not drawn), the “activity change, negative = inhibition” value was -28.9% [at 42.4 µM].

These compounds were tested against Retinal dehydrogenase 2 (Homo sapiens) (UniProt O94788) (assay: qHTS for Inhibitors of the Aldehyde Dehydrogenase Family (ALDH1A2) Confirmation screens (AID 2061314; note: nearly all actives have a fitted effect of over 65% in size; note: potency is the fitted concentration of half-maximal effect)). Conditions: ALDH1A2 enzyme inhibition qHTS confirmation; series mostly up to 45.9 µM; activity, negative = inhibition: at the top concentration.
In the case of `Cc1nc(N=Nc2cc(S(=O)(=O)O)c3cc([N+](=O)[O-])cc(S(=O)(=O)O)c3c2)c(COP(=O)(O)O)c(C=O)c1O`, the “activity, negative = inhibition” value was -13.9%. With `COc1ccccc1N1CCN(CCN2C(=O)CC3(CCCC3)CC2=O)CC1` the “activity, negative = inhibition” value was -5.79%. With `CCCCC#Cc1nc(NC)c2ncn([C@@H]3O[C@H](CO)[C@@H](O)[C@H]3O)c2n1` the “outcome” value was “inactive”. With `O=C(c1cc(O)c(O)c([N+](=O)[O-])c1)c1ccccc1F` the “activity, negative = inhibition” value was -9.6%. For `COc1cc(/C=C(\C#N)C(=O)Nc2nnc(C(F)(F)F)s2)ccc1OCc1ccc(C(F)(F)F)cc1C(F)(F)F`, the “activity, negative = inhibition” value was -25.3%. `O=c1ccc2ccc(O)c(O)c2o1` was tested, and the “activity, negative = inhibition” value was -19.6%. For `Cn1c(=O)c2[nH]c(-c3ccc(S(=O)(=O)O)cc3)nc2n(C)c1=O`, the “activity, negative = inhibition” value was -0.0227%. With `NS(=O)(=O)c1cccc2c1c([N+](=O)[O-])cc1nc(O)c(O)nc12` the Potency was 25.2 µM (active). In the case of `Cc1cccc(C)c1OCC(N)C(C)C` (stereo not drawn), the “outcome” value was “inactive”.

The compounds below were run against Aldehyde dehydrogenase 1A1 (Homo sapiens) (UniProt P00352) (assay: qHTS for Inhibitors of the Aldehyde Dehydrogenase Family (ALDH1A1) Confirmatory screens (AID 2061316; note: nearly all actives have a fitted effect of over 65% in size; note: potency is the fitted concentration of half-maximal effect)). Conditions: ALDH inhibition qHTS; series mostly up to 47.3 µM; activity change, negative = inhibition: at the top concentration.
With `Cc1nc(N=Nc2cc(S(=O)(=O)O)c3cc([N+](=O)[O-])cc(S(=O)(=O)O)c3c2)c(COP(=O)(O)O)c(C=O)c1O` the “activity change, negative = inhibition” value was -13.9%. `CCCCC#Cc1nc(NC)c2ncn([C@@H]3O[C@H](CO)[C@@H](O)[C@H]3O)c2n1` was tested, and the “activity change, negative = inhibition” value was -14.6%. In the case of `O=C(c1cc(O)c(O)c([N+](=O)[O-])c1)c1ccccc1F`, the Potency was 12.7 µM (active). In the case of `COc1cc(/C=C(\C#N)C(=O)Nc2nnc(C(F)(F)F)s2)ccc1OCc1ccc(C(F)(F)F)cc1C(F)(F)F`, the “outcome” value was “inactive”. `Cn1c(=O)c2[nH]c(-c3ccc(S(=O)(=O)O)cc3)nc2n(C)c1=O` was tested, and the “activity change, negative = inhibition” value was -10.8%. For `C=Cc1c(C)c2cc3[nH]c(cc4nc(cc5nc(cc1[nH]2)C(C)=C5CCC(=O)O)C(CCC(=O)O)=C4C)c(C)c3C=C`, the Potency was 12.7 µM (active). In the case of `CN(C)C/C=C(/c1ccc(Br)cc1)c1cccnc1`, the “activity change, negative = inhibition” value was -18.2%. With `NS(=O)(=O)c1cccc2c1c([N+](=O)[O-])cc1nc(O)c(O)nc12` the Potency was 12.7 µM (active).
